Reference: PubChem BioAssay AID504700 (The Scripps Research Institute Molecular Screening Center, 2011)
The whole screen tested about 340,000 compounds, of which about 270 (0.079%) were called active.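 Rule for the calls: active = activation above a cutoff set at the mean over all compounds plus 3 SD (cut at about 18% in these data); inactive = the rest.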 For the sample, actives were picked, then their nearest neighbours and some compounds at random.

What follows are molecules tested against cAMP-dependent protein kinase catalytic subunit beta (Homo sapiens) + cAMP-dependent protein kinase type II-beta regulatory subunit (Homo sapiens) (UniProt P22694+P31323) (assay: compounds dissociating PKAc from R2B subunit – biochemical, fluorescence polarization, Cy5-IP20, human, primary screen (AID 504700;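 note: higher means more holoenzyme dissociation and a rise in polarization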)). Conditions: PKA-R2B holoenzyme dissociation, at 11.4 µM, active compounds read high, 0% DMSO only, 100% 113 µM cGMP, R2B truncated from residue 108, S112A mutant.
cAMP-dependent protein kinase catalytic subunit beta (Homo sapiens) + cAMP-dependent protein kinase type II-beta regulatory subunit (Homo sapiens), sequence (P31323 whole entry, looked up, other chains not shown, the tested form may be a part): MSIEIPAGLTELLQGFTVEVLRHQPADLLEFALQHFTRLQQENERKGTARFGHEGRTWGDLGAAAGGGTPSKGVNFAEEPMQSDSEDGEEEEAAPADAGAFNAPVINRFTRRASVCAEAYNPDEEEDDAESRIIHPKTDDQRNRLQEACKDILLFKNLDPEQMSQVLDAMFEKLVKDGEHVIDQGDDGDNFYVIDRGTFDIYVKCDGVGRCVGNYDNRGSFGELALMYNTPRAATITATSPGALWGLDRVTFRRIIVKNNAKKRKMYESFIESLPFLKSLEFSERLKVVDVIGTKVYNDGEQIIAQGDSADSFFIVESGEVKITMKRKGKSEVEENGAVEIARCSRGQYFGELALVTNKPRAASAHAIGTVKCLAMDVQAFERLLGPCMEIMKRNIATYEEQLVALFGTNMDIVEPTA

activation, active:
COc1cccc(Nc2nnc(SCC(=O)N3CC(C)OC(C)C3)s2)c1 (stereo unspecified) 19.7%

activation, inactive:
O=C(NCCN1CCOCC1)c1ccc2c(c1)N(Cc1cccc(Cl)c1)C(=O)c1ccccc1S2(=O)=O -0.88%, O=C(Nc1cc(F)ccc1F)c1ccc2c(=O)n3c(nc2c1)CCC3 0.72%, C[C@@H]1CN([C@@H](C)CO)C(=O)CCCn2cc(nn2)CO[C@H]1CN(C)S(=O)(=O)c1ccc(-n2cccn2)cc1 -4.5%, CC1(C)CC(=O)C=C(c2ccccc2CO)C1=O -3.08%, CNS(=O)(=O)c1ccc2c(c1)[nH]c(=S)n2C 9.72%, C[C@@H]1CN([C@H](C)CO)C(=O)c2cc(-c3ccc(F)cc3)cnc2O[C@H]1CN(C)C(=O)c1ccc(F)cc1 -10.7%, Cc1ccc(-c2ccc(C3=CC(=O)CC(C)(C)C3=O)cc2)cc1 9.99%, COc1ccc([C@H]2N[C@]3(CCCN(Cc4ccco4)C3=O)[C@H]3C(=O)N(C)C(=O)[C@@H]23)cc1 -1.07%, CNC(=O)C[C@H]1C(=O)N(Cc2ccccc2)C[C@@H]1CSC -9.1%, CCC1NC(=O)c2cccnc2-n2c1nc1ccc(C)cc1c2=O (stereo unspecified) 2.84%, C[C@H]1CN([C@@H](C)CO)C(=O)c2cc(-c3cccc(F)c3)cnc2O[C@@H]1CN(C)S(C)(=O)=O 4.49%, CCCCN(C(C)=O)c1ccc2c(c1)C1CC2CCN1Cc1ccccc1 (stereo unspecified) 2.7%, O=C1[C@H]2[C@@H](c3ccc(C(F)(F)F)cc3)N[C@]3(CCCN(Cc4ccc(Cl)cc4)C3=O)[C@H]2C(=O)N1Cc1ccccc1 -7.06%, COc1ccc(CC(NC(C)=O)C(=O)NC2CCN(C(=O)c3ccc(OC)c(OC)c3)CC2)cc1OC (stereo unspecified) -5.58%, O=S(=O)(NCCc1ccccc1)c1ccccc1 -0.17%, COc1ccccc1C1SCCN1C(=O)c1ccc([N+](=O)[O-])cc1 (stereo unspecified) 0.16%, COc1cc2nnn(-c3ccncc3)c2cc1OC 5.36%, CNC(=O)C1CN(C(=O)c2cccc(S(=O)(=O)N3CCc4ccccc43)c2)c2ccccc2O1 (stereo unspecified) 1.53%, CSc1ncccc1C(=O)N1CCCC(Nc2ccc(F)c(F)c2)C1 (stereo unspecified) -3.17%, CCOc1ccc(NS(=O)(=O)c2ccc(C(=O)NCC3CCCO3)cc2)cc1 (stereo unspecified) -2.2%
